Each structure is given as a SMILES string. Inconclusive results are not listed. Active and inactive are the calls of the source. Unless noted, the call rests on the fitted dose curve; in most records, active means well fitted curve in the direction sought with a large enough effect; inconclusive means small, poorly fitted or top-dose-only effect, or another doubt; inactive means no such curve, though single readings can be large; an effect the other way counts as inactive or inconclusive.

The nature of assay [1]: qHTS for Inhibitors of the vitamin D receptor (VDR): Hit Validation using a Texas Red Assay (AID 602201). Further: potency means the concentration at half of the fitted maximal effect. Conditions: VDR coregulator binding, Texas Red fluorescence polarization; agonist-bound VDR ligand-binding domain. Put shortly: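 Fluorescence polarization with 1.5 uM VDR-LBD, LG19078 and 7 nM Texas Red (final). After 2 hours at ambient temperature, read at Ex 595 nm/Em 615 nm.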
Background: qHTS replaces the single test concentration by a dilution series.

Assay [2] in a line: Cytotoxicity counterscreen for NFkB agonists and antagonists (AID 624476). Further: on the % scale 0 is the no-effect control and ±100 the full control effect. Conditions: NFkB reporter cell line viability counterscreen; series mostly up to 46.1 µM. (In general: A counterscreen serves to expose hits that act by an unwanted route or on another target.)
Assay [3] can be described thus: qHTS Assay for Identification of Small Molecule Agonists for NFkB Signaling Pathway. (AID 624478). Further: 0% is about no effect. Conditions: NFkB pathway reporter cell assay, agonist mode, cells co-stimulated with 10 pM TNF alpha; series mostly up to 46.1 µM. Summed up: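 NFkB-bla ME-180 cells carry a beta-lactamase reporter. They received compound plus TNF alpha at 10 pM final (its EC50) for 5 h at 37 C. Reporter activity was read as 460/530 nm emission ratio after 2 h LiveBLAzer substrate loading.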

The nature of assay [4]: qHTS Assay for Identification of Small Molecule Antagonists for NFkB Signaling Pathway. (AID 624479; calls by dose curve; further: on the % scale 0 is the no-effect control and ±100 the full control effect). Conditions: NFkB pathway reporter cell assay, antagonist mode; series mostly up to 38.3 µM.
Assay [5] can be described thus: Cell Proliferation Assay against the TMD8 Cell Line (AID 651645).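 Further: cells exposed to compound for 48 h before reading.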 The following applies: TMD8 DLBCL cell line proliferation/viability; at 46.1 µM (top of the series). Summed up:
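Seed log-phase TMD8 cells in RPMI containing 5% FBS, add compounds at once, incubate 48 hours at 37C. Equilibrate to room temperature, add CellTiter-Glo, read luminescence after 15 minutes and express relative to DMSO and bortezomib controls.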

Assay [6] is described as follows: Cell Proliferation Assay against the HBL1 Cell Line (AID 651646).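 Further: cells exposed to compound for 48 h before reading.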 The following applies: HBL1 DLBCL cells; at 46.1 µM (top of the series). Summed up:
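HBL1 ABC DLBCL cells, 500/well in RPMI with 5% FBS, treated for 48 h at 37C. Viability read by CellTiter-Glo luminescence, normalized to DMSO as 100% and 9.2 uM bortezomib as 0%.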

A short description of assay [7]: Cell Proliferation Assay against the TMD8 Cell Line (Caspase readout at 16 hrs) (AID 651712). Conditions: TMD8 lymphoma cells, caspase activation luminescence; series mostly up to 46.1 µM. Put shortly:
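TMD8 cells in RPMI with 5% FBS were treated with compound for 16 h at 37 C, then caspase 3/7 activation was read by Caspase-Glo luminescence. Percent activity was scaled to DMSO (0%) and 9.2 uM bortezomib final (100%).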

Assay [8] is described as follows: qHTS assay for small molecule agonists of the antioxidant response element (ARE) signaling pathway (AID 651741; active means well fitted activation curve with a large enough effect in the signal ratio; the % refers to the signal ratio; further: potency means the concentration at half of the fitted maximal effect; on activation: % of control where 0% means no effect). The following applies: HepG2 ARE-bla reporter, beta-lactamase FRET ratio, 16 h; series mostly up to 96 µM. Summed up: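 CellSensor ARE-bla HepG2 cells (2,000/well) carrying ARE-driven beta-lactamase, exposed 16 h at 37 C. LiveBLAzer B/G FRET substrate added for 2 h at room temperature; fluorescence intensity read.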

Assay [9] addresses Glutaminase kidney isoform, mitochondrial (Homo sapiens) (UniProt O94925). Description: qHTS for Inhibitors of Glutaminase (GLS): LOPAC Validation (AID 624146). Further: nearly all actives have a fitted effect of over 60% in size. Further: potency means the concentration at half of the fitted maximal effect. The following applies: glutaminase enzyme activity inhibition; series mostly up to 46.1 µM. Summed up:
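Assay buffer: 45 mM KH2PO4 pH 8.2, 0.02% Tween-20. hKGA acts on L-glutamine (1 mM solution added); product glutamate is reported by an oxidase/peroxidase Amplex Red coupling, with fluorescence taken at baseline and 30 min.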

The nature of assay [10]: qHTS of Trypanosoma Brucei Inhibitors: LOPAC Validation (AID 624147). Further: 0% is about no effect. Conditions: purified enzyme assay, luminescence, 45 min; series mostly up to 57.5 µM. Summed up: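 T. brucei PYK with substrate was exposed to pin-transferred compounds across a concentration series, then started with 130 uM ADP (final). After 45 min at room temperature, Kinase-Glo Plus luminescence was read, normalized and curve-fitted.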

In assay [11] the target is Glucagon-like peptide 1 receptor (Homo sapiens) (UniProt P43220). Put plainly: qHTS of GLP-1 Receptor Agonists: LOPAC Validation (AID 624148).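 Further: 0% is about no effect; higher luminescence signal means agonism.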 The following applies: GLP-1R agonist cell assay; series mostly up to 46.1 µM. Summed up:
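HEK293 cells stably co-expressing GLP-1R and a cAMP-responsive luciferase reporter, plated 12 hours before compound, then incubated 4-6 hr at 37 deg C. Luminescence read 12 min after detection reagent.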

The nature of assay [12]: qHTS of Nrf2 Activators: LOPAC Validation (AID 624149). Further: 0% is about no effect. The following applies: Nrf2/ARE reporter cell assay; series mostly up to 46.1 µM. Put shortly:
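AREc32_Fluc cells, 1000/well in OPTI-MEM with 5% FBS, grown overnight, then exposed to compounds for 24 hr at 37 deg C, 5% CO2. ARE-driven firefly luciferase read by Steady-Glo luminescence after 30 min at RT.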

Assay [13] can be described thus: HTS Assay for Allosteric Antagonists of the Human D2 Dopamine Receptor: Hit Validation in HTRF (AID 624455). Further: potency means the concentration at half of the fitted maximal effect.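 Further: stable D1 dopamine receptor cell line scored for blocking the D1 response.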 Conditions: Cells stably expressing D1 dopamine receptor, inhibition mode; series mostly up to 46.1 µM. Put shortly:
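Hit validation in cells stably expressing the D1 dopamine receptor, run in HTRF format. Compounds were tested for their ability to inhibit the D1-mediated response.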
A general note: TR-FRET usually uses a lanthanide donor and a delayed reading to cut background.

Glucagon-like peptide 1 receptor (Homo sapiens), sequence (P43220 whole entry, looked up): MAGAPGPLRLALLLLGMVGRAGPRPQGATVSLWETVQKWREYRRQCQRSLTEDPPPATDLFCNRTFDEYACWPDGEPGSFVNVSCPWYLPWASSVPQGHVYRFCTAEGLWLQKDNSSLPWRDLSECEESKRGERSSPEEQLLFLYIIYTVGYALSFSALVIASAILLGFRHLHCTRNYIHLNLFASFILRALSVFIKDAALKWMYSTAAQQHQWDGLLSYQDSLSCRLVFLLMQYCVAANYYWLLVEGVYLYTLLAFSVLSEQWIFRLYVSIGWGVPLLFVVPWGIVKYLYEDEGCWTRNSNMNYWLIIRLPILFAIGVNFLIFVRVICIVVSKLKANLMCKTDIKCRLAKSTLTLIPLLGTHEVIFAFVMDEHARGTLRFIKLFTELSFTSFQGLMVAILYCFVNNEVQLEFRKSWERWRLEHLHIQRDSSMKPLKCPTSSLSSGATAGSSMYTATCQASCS
Glutaminase kidney isoform, mitochondrial (Homo sapiens), sequence (O94925 whole entry, looked up, canonical isoform): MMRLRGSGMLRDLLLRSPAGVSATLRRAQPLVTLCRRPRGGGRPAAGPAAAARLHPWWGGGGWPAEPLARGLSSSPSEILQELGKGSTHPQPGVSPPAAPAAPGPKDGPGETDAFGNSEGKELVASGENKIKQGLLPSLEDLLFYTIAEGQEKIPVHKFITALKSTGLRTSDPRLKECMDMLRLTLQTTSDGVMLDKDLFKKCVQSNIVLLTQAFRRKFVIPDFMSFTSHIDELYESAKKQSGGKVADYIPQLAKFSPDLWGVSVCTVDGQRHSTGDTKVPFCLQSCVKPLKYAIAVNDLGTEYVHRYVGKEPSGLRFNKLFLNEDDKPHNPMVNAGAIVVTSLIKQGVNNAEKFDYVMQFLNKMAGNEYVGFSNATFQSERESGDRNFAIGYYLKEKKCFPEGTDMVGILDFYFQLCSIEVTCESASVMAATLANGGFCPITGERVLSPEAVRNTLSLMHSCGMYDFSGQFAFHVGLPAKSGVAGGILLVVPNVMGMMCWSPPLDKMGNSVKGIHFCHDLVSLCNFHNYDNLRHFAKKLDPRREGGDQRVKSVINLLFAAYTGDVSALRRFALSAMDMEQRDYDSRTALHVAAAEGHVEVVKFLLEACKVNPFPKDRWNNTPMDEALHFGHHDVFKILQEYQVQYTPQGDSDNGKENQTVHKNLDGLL

As for `CCCCC1C(=O)N(c2ccccc2)N(c2ccc(O)cc2)C1=O` (centres undefined), in [1], the Potency was 15.8 µM (active).

Turning to `CN1CC(=O)N/C1=N/C(=O)Nc1cccc(Cl)c1`, the Potency result in assay [2] was “inactive”. Besides, the compound was called inactive in assay [3], in assay [4] and in [7]. The viability (% of control) in [5] amounted to 105%. In assay [6], the viability, percent of control stood at 111%.

Take `Nc1ccc(O)c(C(=O)O)c1`: the Potency entry in [8] was “inactive”.

Take `COc1cc(/C=C/C(=O)CC(=O)/C=C/c2ccc(O)c(OC)c2)ccc1O`: the Potency in assay [8] is 25.9 µM (active).

For `O=Nc1ccc2oc(=O)ccc2c1`, the Potency in [9] is 10 µM (active). Moreover, the Potency entry in [10] and in assay [13] was “inactive” each time. Further, the result in assay [11] and in [12] was inactive.

Turning to `CCN1/C(=C/C(C)=O)Sc2ccc(OC)cc21`, the Potency result in [9], in assay [10] and in assay [13] was “inactive” in each case. For the same compound, the result in assay [11] and in assay [12] was inactive.

Take `NCCCCC(=O)O`: the Potency result in [9], in assay [10] and in [13] was “inactive” in each case. For the same compound, the compound was classed as inactive in assay [11] and in assay [12].

Consider `OCC1O[C@H](O)C(Cl)C(O)C1O` (some centres undefined), for which the Potency result in [9], in [10] and in [13] was “inactive” throughout. In addition, the result in assay [11] and in [12] was inactive.

As for `N#C/C(=C\c1c[nH]c2ccccc12)C(=O)c1ccc(O)c(O)c1`, the Potency in assay [9] is 1.12 µM (active). Moreover, the Potency entry in [10] and in [13] was “inactive” throughout. For the same compound, the compound was classed as inactive in [11] and in [12].

As for `CSc1ccccc1N1CCN(CCCCCC(=O)NC2CCCc3ccccc32)CC1` (centres undefined), the Potency result in assay [9], in assay [10] and in assay [13] was “inactive” throughout. Further, the result in assay [11] and in [12] was inactive.

With `CN1CCc2cc(NC(=O)Nc3cccnc3)ccc21`, the Potency entry in [9], in assay [10] and in assay [13] was “inactive” throughout. For the same compound, the compound was classed as inactive in assay [11] and in assay [12].

For the compound `COc1cc(SC)ccc1C(=O)N1CCC(Cc2ccccc2)CC1`, the Potency result in [9], in [10] and in assay [13] was “inactive” throughout. The result in assay [11] and in assay [12] was inactive.

For the compound `C[C@@H](CN1CCC(Cc2ccccc2)CC1)[C@@H](O)c1ccc(O)cc1`, the Potency entry in [9], in assay [10] and in [13] was “inactive” throughout. Also, the result in assay [11] and in [12] was inactive.

For the compound `CO/S(=N\S(=O)(=O)c1ccc(Cl)cc1)c1ccc([N+](=O)[O-])cc1` (centres undefined), the Potency result in [9], in assay [10] and in assay [13] was “inactive” throughout. The outcome in assay [11] and in assay [12] was inactive.

For `O=C1NC(=O)/C(=C/c2ccc3nccnc3c2)S1`, the Potency result in assay [9], in assay [10] and in [13] was “inactive” throughout. The compound was called inactive in assay [11] and in [12].

`CC1CN(S(=O)(=O)c2cccc3cnccc23)CCN1` (centres undefined): the Potency entry in [9], in assay [10] and in [13] was “inactive” each time. The compound was called inactive in assay [11] and in assay [12].

`CCCCCC(O)c1cccc(OCc2ccc3ccccc3n2)c1` (centres undefined): the Potency result in [9], in assay [10] and in assay [13] was “inactive” throughout. The compound was called inactive in assay [11] and in [12].

Consider `CCc1c(C(=O)NCCc2ccc(N3CCCCC3)cc2)[nH]c2ccc(Cl)cc12`, for which the Potency entry in [9], in assay [10] and in [13] was “inactive” each time. Further, the outcome in assay [11] and in [12] was inactive.

In the case of `O=c1[nH]c2cc(Cl)c(Cl)cc2[nH]c1=O`, the Potency result in assay [9], in assay [10] and in assay [13] was “inactive” throughout. Further, the call in [11] and in assay [12] was inactive.

Regarding `O=C(O)CNC(=O)C(CS)Cc1ccccc1` (centres undefined), the Potency result in assay [9], in [10] and in assay [13] was “inactive” in each case. Also, the compound was called inactive in assay [11] and in assay [12].

Turning to `C[N+](C)(C)CCOP(=O)(O)OP(=O)([O-])OC[C@H]1O[C@@H](n2ccc(N)nc2=O)[C@H](O)[C@@H]1O`, the Potency result in assay [9], in assay [10] and in assay [13] was “inactive” each time. In addition, the call in [11] and in assay [12] was inactive.

For `O=C(O)CC[C@@H](C(=O)O)N1C(=O)c2ccccc2C1=O`, the Potency entry in assay [9], in [10] and in assay [13] was “inactive” each time. Besides, the result in assay [11] and in [12] was inactive.

Take `NC(CCCP(=O)(O)O)C(=O)O` (centres undefined): the Potency result in assay [9], in [10] and in assay [13] was “inactive” in each case. For the same compound, the result in assay [11] and in assay [12] was inactive.

As for `CC1(C)CCC=[N+]1[O-]`, the Potency entry in assay [9], in assay [10] and in assay [13] was “inactive” throughout. Further, the outcome in assay [11] and in assay [12] was inactive.

For `Fc1ccc(C(OCCCc2cnc[nH]2)c2ccc(F)cc2)cc1`, the Potency result in assay [9], in assay [10] and in assay [13] was “inactive” in each case. Also, the result in assay [11] and in [12] was inactive.

Take `Cc1cc(NC2CCCCC2)nc(-n2nc(C)cc2C)n1`: the Potency result in assay [9], in [10] and in assay [13] was “inactive” in each case. The compound was called inactive in [11] and in assay [12].

As for `O=C(O)c1cc(=O)c2ccccc2[nH]1`, the Potency result in assay [9], in assay [10] and in [13] was “inactive” in each case. Further, the outcome in assay [11] and in [12] was inactive.

As for `O=C(O)CCCC[C@@H]1CCSS1`, the Potency result in assay [9], in assay [10] and in [13] was “inactive” each time. Also, the result in assay [11] and in [12] was inactive.

Consider `CN1CCC[C@H]1c1cccnc1`, for which the Potency entry in [9], in [10] and in assay [13] was “inactive” throughout. Moreover, the call in assay [11] and in [12] was inactive.

Take `COc1ccccc1CNCCCCCCNCCCCCCCCNCCCCCCNCc1ccccc1OC`: the Potency entry in assay [9], in [10] and in assay [13] was “inactive” throughout. Further, the compound was called inactive in assay [11] and in assay [12].

Take `Ic1ccc(N2CCN(Cc3c[nH]c4ncccc34)CC2)cc1`: the Potency entry in assay [9], in assay [10] and in [13] was “inactive” each time. For the same compound, the outcome in assay [11] and in assay [12] was inactive.

With `COc1cccc(OC)c1OCCNCC1COc2ccccc2O1` (centres undefined), the Potency entry in [9] and in assay [10] was “inactive” each time. In addition, the call in assay [11] and in assay [12] was inactive. The Potency in assay [13] is 0.092 µM (active).

Take `COc1ccc(NC(=O)/C=C/c2ccc(Cl)cc2)cc1`: the Potency entry in assay [9], in assay [10] and in [13] was “inactive” each time. The compound was classed as inactive in assay [11] and in assay [12].

For `COC1=C(OC)C(=O)c2ccccc2C1=O`, in [9], the Potency was 10 µM (active). Further, the Potency result in [10] and in assay [13] was “inactive” each time. The result in assay [11] and in assay [12] was inactive.

Take `CC(COc1ccc(/C=C/c2ccccc2)cc1)[N+](C)(C)C` (centres undefined): the Potency result in assay [9], in assay [10] and in assay [13] was “inactive” throughout. Further, the result in assay [11] and in [12] was inactive.

The values above are taken from PubChem BioAssay (NCATS).
